We go through nine compounds from PubChem BioAssay (Tox21).

Where “and” joins values, the source holds several entries; their conditions need not be identical. Identical values can stand only once. Inconclusive results are not listed. A structure can be active in one record and inactive in another. Calls of active or inactive are those of the source. Unless noted, calls follow the shape of the dose curve; as a rule, active = well fitted curve in the direction sought with a large enough effect in the repeat runs; inconclusive = weak or mixed curves; inactive = no such curve, though single readings can be large; an effect the other way counts as inactive or inconclusive.

Assay [1] deals with Thyrotropin-releasing hormone receptor (Homo sapiens) (UniProt P34981). The assay is described as follows: qHTS assay to identify small molecule agonists of the thyrotropin-releasing hormone receptor (TRHR) signaling pathway (AID 1346891; calls by dose curve;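 also: HEK293 cells expressing TRHR with calcium dye readout; series mostly up to about 58 µM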). In outline: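 Compounds were tested as agonists at 15 concentrations, in triplicate, on TRHR-Hek293 cells; calcium-sensitive dye fluorescence was recorded for 3 min following addition.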
Chain of Thyrotropin-releasing hormone receptor (Homo sapiens) (P34981 whole entry, looked up): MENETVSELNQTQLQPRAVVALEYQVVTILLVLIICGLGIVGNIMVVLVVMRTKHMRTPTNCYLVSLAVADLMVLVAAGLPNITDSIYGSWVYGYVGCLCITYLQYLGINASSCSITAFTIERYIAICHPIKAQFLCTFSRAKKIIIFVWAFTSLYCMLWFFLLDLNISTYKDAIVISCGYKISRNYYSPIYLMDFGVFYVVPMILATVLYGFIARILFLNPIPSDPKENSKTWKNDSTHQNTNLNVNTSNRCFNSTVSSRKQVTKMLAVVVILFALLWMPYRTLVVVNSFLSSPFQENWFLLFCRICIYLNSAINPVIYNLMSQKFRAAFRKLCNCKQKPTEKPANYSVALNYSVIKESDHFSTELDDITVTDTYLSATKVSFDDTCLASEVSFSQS
A general note: In qHTS, concentration-response curves come from the screen itself.

Assay [2] in a line: Human pregnane X receptor (PXR) small molecule agonists, qHTS cell viability counter screen (AID 1346977). Also: nearly all actives have a fitted effect of over 50% in size. In outline:
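Viability counter screen: CellTiter-Fluor signal in PXR-Luc HepG2 cells, 24hr compound exposure, 37C, 5% CO2.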

Assay [3] is described as follows: Caspase-3/7 induction in HepG2 cells by small molecules, qHTS assay (AID 1346978). Also: nearly all actives have a fitted effect of over 15% in size. The method, boiled down:
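Wild-type HepG2 cells (2,000/well) were settled 5 h at 37 C, 5% CO2, then exposed to compounds in DMSO for 17 h. Caspase-3/7 activity was read by luminescence 30 min after adding Caspase-Glo 3/7 reagent at room temperature.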

A short description of assay [4]: Caspase-3/7 induction in CHO-K1 cells by small molecules, qHTS cell viability counter screen (AID 1346979). Also: nearly all actives have a fitted effect of over 35% in size. In outline: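 Viability readout by fluorescence (CellTiter-Fluor) on wild-type CHO-K1 cells exposed for 16hr at 37C and 5% CO2 to compounds delivered in DMSO; reagent incubated 1hr before reading.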
Assay [5] can be described thus: Caspase-3/7 induction in CHO-K1 cells by small molecules, qHTS assay (AID 1346980). Also: nearly all actives have a fitted effect of over 15% in size. The method, boiled down:
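Wild-type cells were seeded at 1,500 per well and settled 5 hr at 37 C, 5% CO2, then exposed to DMSO-dissolved compounds for 17 hr. Caspase-Glo 3/7 reagent was added, and luminescence was read after 30min at room temperature.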

A short description of assay [6]: Caspase-3/7 induction in HepG2 cells by small molecules, qHTS cell viability counter screen (AID 1346981). Also: series mostly up to about 92 µM; nearly all actives have a fitted effect of over 30% in size. In outline:
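Fluorescence read-out of live-cell protease activity (CellTiter-Fluor) after 1 hr with reagent. This was measured in the same wells as the caspase-3/7 luminescence, on HepG2 cells exposed to DMSO-dissolved compounds for 16 hr at 37 C.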

Assay [7] concerns the target Nuclear receptor subfamily 1 group I member 2 (Homo sapiens) (UniProt O75469). The assay is described as follows: Human pregnane X receptor (PXR) small molecule agonists, qHTS assay (AID 1346982). Also: nearly all actives have a fitted effect of over 35% in size. Also: potency is read from the fitted curve at half-maximal effect. The method, boiled down: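 HepG2 PXR-Luc reporter line, 5% charcoal-stripped FBS; 5 hr pre-incubation, compound (DMSO) 24 hr at 37 C/5% CO2; ONE-Glo 30 min RT; luminescence read-out.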

The target in assay [8] is Cytochrome P450 2C19 (Homo sapiens) (UniProt P33261). Description: Cytochrome P450 Family 2 Subfamily C Member 19 (CYP2C19) small molecule antagonists: luciferase reporter qHTS assay (AID 1671197). Also: nearly all actives have a fitted effect of over 65% in size. Also: potency is read from the fitted curve at half-maximal effect. In outline: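 Inhibition of CYP2C19 was scored from loss of luminescence in a P450-Glo proluciferin substrate assay, NADPH-started and run 1 h at 37C, with ketoconazole as positive control.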
Chain of Cytochrome P450 2C19 (Homo sapiens) (P33261 whole entry, looked up): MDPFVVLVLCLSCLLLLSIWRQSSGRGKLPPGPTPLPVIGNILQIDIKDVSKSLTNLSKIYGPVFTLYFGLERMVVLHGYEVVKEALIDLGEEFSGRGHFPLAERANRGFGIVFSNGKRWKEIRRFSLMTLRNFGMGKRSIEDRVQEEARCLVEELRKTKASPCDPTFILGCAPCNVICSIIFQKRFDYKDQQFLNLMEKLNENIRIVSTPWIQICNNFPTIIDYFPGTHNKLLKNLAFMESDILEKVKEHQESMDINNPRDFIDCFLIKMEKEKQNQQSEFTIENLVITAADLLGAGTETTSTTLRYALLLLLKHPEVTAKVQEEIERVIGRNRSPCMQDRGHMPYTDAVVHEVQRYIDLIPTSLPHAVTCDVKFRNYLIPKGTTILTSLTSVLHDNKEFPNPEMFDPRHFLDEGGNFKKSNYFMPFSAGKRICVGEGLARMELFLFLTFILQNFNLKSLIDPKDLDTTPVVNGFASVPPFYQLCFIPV

The target in assay [9] is Cytochrome P450 1A2 (Homo sapiens) (UniProt P05177). The assay is described as follows: Cytochrome P450 Family 1 Subfamily A Member 2 (CYP1A2) small molecule antagonists: luciferase reporter qHTS assay (AID 1671199). Also: nearly all actives have a fitted effect of over 50% in size. Also: potency is read from the fitted curve at half-maximal effect. In outline:
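Luminescence readout (relative luminescence units) after luciferin detection reagent, 20 min RT. Preceded by 1 h room-temperature CYP1A2 reaction with NADPH regeneration solution following 10 min compound preincubation with enzyme and proluciferin substrate. Furafylline positive control.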
For orientation: Reporter assays use an easily measured gene product as a stand-in for the process of interest.

For assay [10], the target named is Voltage-gated inwardly rectifying potassium channel KCNH2 (Homo sapiens) (UniProt Q12809). Description: Human Ether-a-go-go-Related Gene (hERG) channel small molecule antagonists: fluorescence cell-based qHTS assay (AID 1671200).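 Also: hERG-expressing U2OS cells given a thallium stimulus after FluxOR II dye loading; series mostly up to about 77 µM; nearly all actives have a fitted effect of over 50% in size.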 In outline: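 Thallium served as the potassium surrogate; its influx into dye-loaded U2OS cells carrying the channel was measured by fluorescence over 2 min.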
Chain of Voltage-gated inwardly rectifying potassium channel KCNH2 (Homo sapiens) (Q12809 whole entry, looked up): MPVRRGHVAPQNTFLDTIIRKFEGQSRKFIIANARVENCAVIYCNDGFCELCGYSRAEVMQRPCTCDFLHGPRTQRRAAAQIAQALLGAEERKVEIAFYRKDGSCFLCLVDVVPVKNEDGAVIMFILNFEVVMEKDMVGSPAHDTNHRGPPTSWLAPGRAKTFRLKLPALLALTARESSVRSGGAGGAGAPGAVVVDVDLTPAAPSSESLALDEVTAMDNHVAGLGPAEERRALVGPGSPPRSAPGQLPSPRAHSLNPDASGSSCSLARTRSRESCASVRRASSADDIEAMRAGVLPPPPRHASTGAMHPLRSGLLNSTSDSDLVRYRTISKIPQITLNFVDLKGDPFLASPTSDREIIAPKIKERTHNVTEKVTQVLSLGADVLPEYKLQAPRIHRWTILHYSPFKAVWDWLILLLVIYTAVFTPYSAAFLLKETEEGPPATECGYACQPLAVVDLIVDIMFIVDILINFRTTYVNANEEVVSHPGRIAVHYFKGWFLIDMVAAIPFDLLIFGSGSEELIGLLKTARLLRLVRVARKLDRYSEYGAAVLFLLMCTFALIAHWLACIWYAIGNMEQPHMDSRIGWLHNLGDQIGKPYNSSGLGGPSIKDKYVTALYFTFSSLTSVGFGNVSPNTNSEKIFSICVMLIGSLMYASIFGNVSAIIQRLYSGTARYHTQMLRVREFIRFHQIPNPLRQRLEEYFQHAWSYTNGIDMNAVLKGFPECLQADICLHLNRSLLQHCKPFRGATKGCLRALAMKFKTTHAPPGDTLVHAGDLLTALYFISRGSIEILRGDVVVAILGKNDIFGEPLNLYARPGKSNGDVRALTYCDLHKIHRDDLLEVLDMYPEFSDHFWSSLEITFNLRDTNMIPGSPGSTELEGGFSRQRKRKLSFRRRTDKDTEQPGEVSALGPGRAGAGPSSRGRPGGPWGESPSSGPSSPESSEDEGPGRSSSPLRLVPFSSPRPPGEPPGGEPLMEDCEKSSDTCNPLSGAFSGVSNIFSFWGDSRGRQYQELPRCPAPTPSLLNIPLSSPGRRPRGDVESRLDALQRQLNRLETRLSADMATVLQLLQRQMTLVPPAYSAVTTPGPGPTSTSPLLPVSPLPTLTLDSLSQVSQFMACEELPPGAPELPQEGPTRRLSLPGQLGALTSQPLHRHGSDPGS

Assay [11] deals with Cytochrome P450 3A4 (Homo sapiens) (UniProt P08684). Description: Cytochrome P450 Family 3 Subfamily A Member 4 (CYP3A4) small molecule antagonists: luciferase reporter qHTS assay (AID 1671201). Also: nearly all actives have a fitted effect of over 50% in size. Also: potency is read from the fitted curve at half-maximal effect. In outline:
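Relative luminescence units after 20 min with luciferin detection reagent served as read-out. Beforehand, CYP3A4 turned over a proluciferin substrate for 1 h at room temperature with NADPH regeneration, following 10 min compound preincubation.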

In assay [12] the target is Nuclear receptor subfamily 1 group I member 2 (Rattus norvegicus) (UniProt Q9R1A7). The assay is described as follows: Rat pregnane X receptor (rPXR) activation by small molecules, qHTS assay (AID 1346983). Also: nearly all actives have a fitted effect of over 20% in size. The settings on record: rPXR luciferase reporter cells, One-Glo luminescence, 24 h; max activation: stronger effect = higher value. In outline: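 Cell-based rPXR luciferase reporter assay, 2,000 cells per well, rested 5hr at 37 C before compound addition in DMSO, then 24 hr at 37 C. One-Glo reagent was added and luminescence read after 30 min at room temperature.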
Chain of Nuclear receptor subfamily 1 group I member 2 (Rattus norvegicus) (Q9R1A7 whole entry, looked up): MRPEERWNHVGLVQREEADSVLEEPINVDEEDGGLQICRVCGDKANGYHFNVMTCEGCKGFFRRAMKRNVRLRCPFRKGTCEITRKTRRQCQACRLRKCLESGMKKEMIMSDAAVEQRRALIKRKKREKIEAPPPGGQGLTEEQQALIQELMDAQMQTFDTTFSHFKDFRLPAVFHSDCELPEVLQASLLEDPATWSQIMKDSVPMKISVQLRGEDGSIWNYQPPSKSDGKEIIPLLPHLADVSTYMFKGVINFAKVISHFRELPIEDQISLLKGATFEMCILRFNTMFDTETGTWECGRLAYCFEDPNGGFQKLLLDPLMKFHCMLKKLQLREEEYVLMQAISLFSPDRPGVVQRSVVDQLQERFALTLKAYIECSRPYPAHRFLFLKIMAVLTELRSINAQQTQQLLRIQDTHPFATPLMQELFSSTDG

Assay [13] deals with Nuclear receptor subfamily 1 group I member 2 (Homo sapiens) (UniProt O75469). The assay is described as follows: CYP3A4 induction through human pregnane X receptor (PXR) by small molecules, qHTS assay (AID 1346984). Also: nearly all actives have a fitted effect of over 40% in size. In outline: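 HepG2-derived DPX-2 line carrying PXR plus a CYP3A4-promoter luciferase reporter; cells plated 5 hr, compound-exposed 24 hr at 37C. CYP3A4 activity probed with 3uM (final) Luciferin-IPA for 3hr, then luciferase read after One-Glo.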
Chain of Nuclear receptor subfamily 1 group I member 2 (Homo sapiens) (O75469 whole entry, looked up): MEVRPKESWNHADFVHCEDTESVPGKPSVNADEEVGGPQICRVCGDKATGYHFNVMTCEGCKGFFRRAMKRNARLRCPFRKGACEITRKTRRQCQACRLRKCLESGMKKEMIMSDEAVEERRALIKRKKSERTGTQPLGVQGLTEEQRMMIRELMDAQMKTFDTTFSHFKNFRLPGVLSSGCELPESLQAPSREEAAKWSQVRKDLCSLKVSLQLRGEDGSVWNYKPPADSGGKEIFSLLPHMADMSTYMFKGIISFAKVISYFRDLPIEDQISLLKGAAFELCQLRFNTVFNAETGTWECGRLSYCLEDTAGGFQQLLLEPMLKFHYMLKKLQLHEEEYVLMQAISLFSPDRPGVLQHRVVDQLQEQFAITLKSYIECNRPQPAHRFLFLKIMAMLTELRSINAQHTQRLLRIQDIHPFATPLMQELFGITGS

Assay [14] shares this target. Description: Human pregnane X receptor (PXR) activation by small molecules, qHTS assay (AID 1346985). Also: nearly all actives have a fitted effect of over 40% in size. Also: potency is read from the fitted curve at half-maximal effect. The method, boiled down: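 DPX-2 cells (HepG2 co-transfected with a PXR response element and a CYP3A4-promoter luciferase construct) were seeded at 2,000 per well, rested 5 hr at 37C, then exposed to DMSO-dissolved compounds for 24 hr. Activation was read as luciferase luminescence.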

Assay [15] has as its target Cytochrome P450 2D6 (Homo sapiens) (UniProt P10635). Description: Cytochrome P450 Family 2 Subfamily D Member 6 (CYP2D6) small molecule antagonists: luciferase reporter qHTS assay (AID 1671196). Also: nearly all actives have a fitted effect of over 50% in size. Also: potency is read from the fitted curve at half-maximal effect. The method, boiled down:
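Luminogenic proluciferin substrate, CYP2D6 enzyme; 10 min RT preincubation with compound, NADPH regeneration system added, 1 h RT. Stop/detection reagent, 20 min RT, luminescence read (RLU). Signal proportional to CYP activity.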

The target in assay [16] is Cytochrome P450 2C9 (Homo sapiens) (UniProt P11712). The assay is described as follows: Cytochrome P450 Family 2 Subfamily C Member 9 (CYP2C9) small molecule antagonists: luciferase reporter qHTS assay (AID 1671198). Also: nearly all actives have a fitted effect of over 50% in size. Also: potency is read from the fitted curve at half-maximal effect. The method, boiled down: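 CYP2C9 activity was measured with a P450-Glo proluciferin substrate. Enzyme–substrate mix was held with compound for 10 min at room temperature, then NADPH regeneration solution was added for 1 h at 37C. Luciferin product was read as luminescence.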
Chain of Cytochrome P450 2C9 (Homo sapiens) (P11712 whole entry, looked up): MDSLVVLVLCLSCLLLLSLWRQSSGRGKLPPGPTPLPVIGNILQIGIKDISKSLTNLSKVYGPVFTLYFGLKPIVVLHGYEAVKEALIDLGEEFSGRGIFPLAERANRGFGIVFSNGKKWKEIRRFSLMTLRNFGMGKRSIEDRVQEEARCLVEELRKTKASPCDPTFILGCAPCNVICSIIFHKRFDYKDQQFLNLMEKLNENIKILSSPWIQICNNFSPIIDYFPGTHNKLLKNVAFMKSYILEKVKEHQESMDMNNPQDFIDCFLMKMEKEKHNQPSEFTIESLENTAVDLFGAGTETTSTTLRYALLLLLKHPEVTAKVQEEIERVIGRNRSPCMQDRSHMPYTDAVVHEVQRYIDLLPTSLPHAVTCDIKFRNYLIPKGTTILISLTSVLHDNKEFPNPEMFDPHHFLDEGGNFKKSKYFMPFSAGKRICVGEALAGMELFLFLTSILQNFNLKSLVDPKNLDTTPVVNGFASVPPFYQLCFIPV
% is scaled to controls: 0 for no effect and ±100 for the full control effect.

Chain of Cytochrome P450 1A2 (Homo sapiens) (P05177 whole entry, looked up): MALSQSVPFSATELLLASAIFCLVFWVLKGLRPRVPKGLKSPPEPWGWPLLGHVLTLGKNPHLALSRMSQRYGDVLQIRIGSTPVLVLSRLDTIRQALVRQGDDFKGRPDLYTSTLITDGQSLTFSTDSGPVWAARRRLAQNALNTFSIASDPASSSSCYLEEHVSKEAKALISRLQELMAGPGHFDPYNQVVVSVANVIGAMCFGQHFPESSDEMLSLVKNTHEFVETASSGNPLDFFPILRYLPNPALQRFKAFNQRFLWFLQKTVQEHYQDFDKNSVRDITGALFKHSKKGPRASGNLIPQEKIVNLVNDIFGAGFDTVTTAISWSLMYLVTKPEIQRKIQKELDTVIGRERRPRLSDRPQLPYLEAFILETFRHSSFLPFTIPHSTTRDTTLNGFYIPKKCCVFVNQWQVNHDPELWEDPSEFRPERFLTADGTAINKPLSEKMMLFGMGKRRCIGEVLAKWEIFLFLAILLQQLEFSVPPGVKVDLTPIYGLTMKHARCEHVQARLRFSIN
Chain of Cytochrome P450 3A4 (Homo sapiens) (P08684 whole entry, looked up): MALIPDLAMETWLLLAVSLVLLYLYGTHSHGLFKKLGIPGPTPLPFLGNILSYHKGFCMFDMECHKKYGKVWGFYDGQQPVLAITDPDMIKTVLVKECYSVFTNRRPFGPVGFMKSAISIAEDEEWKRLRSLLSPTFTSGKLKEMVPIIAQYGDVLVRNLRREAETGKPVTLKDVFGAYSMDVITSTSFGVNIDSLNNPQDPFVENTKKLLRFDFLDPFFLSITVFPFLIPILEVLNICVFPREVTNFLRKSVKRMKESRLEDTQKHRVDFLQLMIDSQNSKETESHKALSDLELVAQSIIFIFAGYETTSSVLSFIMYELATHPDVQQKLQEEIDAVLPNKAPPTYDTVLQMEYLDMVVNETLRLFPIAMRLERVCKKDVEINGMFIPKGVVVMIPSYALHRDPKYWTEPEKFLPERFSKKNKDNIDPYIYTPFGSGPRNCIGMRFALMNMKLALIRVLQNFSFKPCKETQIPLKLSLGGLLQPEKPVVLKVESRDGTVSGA
Chain of Cytochrome P450 2D6 (Homo sapiens) (P10635 whole entry, looked up): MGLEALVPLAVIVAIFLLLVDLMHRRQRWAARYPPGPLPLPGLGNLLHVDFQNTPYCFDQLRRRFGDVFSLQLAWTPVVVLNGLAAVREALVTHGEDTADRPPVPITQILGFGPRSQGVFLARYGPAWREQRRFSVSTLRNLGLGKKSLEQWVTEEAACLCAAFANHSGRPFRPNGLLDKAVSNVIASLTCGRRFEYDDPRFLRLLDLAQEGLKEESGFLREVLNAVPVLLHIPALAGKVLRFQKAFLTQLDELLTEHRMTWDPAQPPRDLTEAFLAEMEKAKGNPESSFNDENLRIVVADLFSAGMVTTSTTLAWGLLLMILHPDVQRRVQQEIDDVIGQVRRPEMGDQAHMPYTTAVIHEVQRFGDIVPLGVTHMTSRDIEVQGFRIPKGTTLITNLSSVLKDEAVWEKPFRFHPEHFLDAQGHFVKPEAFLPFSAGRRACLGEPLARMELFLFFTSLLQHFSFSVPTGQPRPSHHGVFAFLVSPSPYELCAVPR

As to `C=CC(C)(O)CCCC(C)CCCC(C)CCCC(C)C` (configuration not stated), the Potency result in assay [1], in assay [2], in assay [3], in [4], in [6] and in assay [8] was “inactive” throughout. Moreover, the Potency entry in assay [10] and in assay [11] was “inactive” each time. Moreover, the call in assay [5] was inactive. The Potency was 24.2 µM (active) in assay [7] and 35.4 µM (active) in assay [9].

Consider `N#C/C(=C1\SCC(c2ccccc2Cl)S1)n1ccnc1` (configuration not stated), for which the Potency entry in assay [1], in assay [2], in assay [3], in [4], in [6] and in assay [13] was “inactive” each time. Further, in assay [10], the Potency entry was “inactive”. The compound was called inactive in [5]. Further, the Potency in assay [7] is 26.6 µM (active); in assay [14] it was 14.1 µM (active); in [15], 2.19 µM (active); in assay [9], 0.871 µM (active). In addition, the max activation in assay [12] was -0.365% (inactive).

Turning to `Cc1cc(O)c(C(C)C)cc1Cl`, the Potency result in [1], in [2], in [3], in [4], in [6] and in assay [7] was “inactive” in each case. Moreover, the Potency result in assay [13], in [14], in [10] and in assay [11] was “inactive” throughout. The result in assay [5] was inactive. Also, the max activation in assay [12] was -0.692% (inactive). Besides, the Potency is 63.3 µM (active) and inactive in assay [15]; 35.6 µM (active) and 24.5 µM (active) in assay [8]; 14.2 µM (active) and 15.5 µM (active) in [16]; 20 µM (active) and 15.5 µM (active) in assay [9].

As for `C1COCO1`, the Potency result in [1], in [2], in assay [3], in assay [4], in assay [6] and in [7] was “inactive” throughout. In addition, the Potency entry in assay [15], in [8], in [10] and in assay [11] was “inactive” in each case. Besides, the call in assay [5] was inactive.

As for `O=Cc1c(Cl)cccc1Cl`, the Potency result in assay [1], in assay [2], in assay [3], in assay [4], in assay [6] and in assay [7] was “inactive” in each case. Further, the Potency entry in assay [15], in assay [8], in assay [16], in assay [10] and in [11] was “inactive” in each case. Further, the compound was called inactive in assay [5].

`CCC(C)=O`: the Potency result in [1], in [2], in [3], in assay [4], in assay [6] and in assay [15] was “inactive” each time. The Potency entry in assay [8], in [16], in assay [10] and in [11] was “inactive” each time. Besides, the call in assay [5] was inactive.

`CC(=O)Nc1ccccc1C`: the Potency result in assay [1], in assay [2], in assay [3], in [4], in [6] and in assay [7] was “inactive” each time. Also, the Potency result in assay [15], in [16], in assay [9], in [10] and in [11] was “inactive” throughout. Also, the result in assay [5] was inactive.

Regarding `CC(C)CCCCCOC(=O)CCCCC(=O)OCCCCCC(C)C`, the Potency result in assay [1], in assay [2], in assay [3], in [4], in [6] and in assay [15] was “inactive” in each case. Also, the Potency entry in [9] and in [10] was “inactive” in each case. Besides, in assay [5], the result was inactive. Besides, the Potency in assay [16] is 63.3 µM (active).

Turning to `CC1(C)C2=CCCC(C)(C)[C@]23CC[C@H]1C3`, the Potency entry in assay [1], in [2], in assay [3], in assay [4], in assay [6] and in [15] was “inactive” each time. In addition, the Potency entry in assay [10] was “inactive”. Further, the compound was classed as inactive in [5]. For the same compound, the Potency in [7] was 54.5 µM (active); in assay [16], 79.6 µM (active); in assay [11], 35.6 µM (active).
